Screening data (PubChem BioAssay)
Most compounds without a hit are left out; they make up all but 7.2% or so of the library.
Sm TGR inh – blocks Schistosoma mansoni thioredoxin glutathione reductase; Q962Y6; purified TGR, DTNB reduction, TNB absorbance 405 nm; Potency, µM (titrated, usually from 114 µM), without a hit: at the highest dose activity change, negative = inhibition, most hits filed as inhibitors; actives 3% (n = 360,000); note: nearly all actives have a fitted effect of over 60% in size
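TGR 20 nM + NADPH 100 uM (dispensed conc.), cpd preinc 15 min RT; start with NADPH (500 uM addition) then DTNB (15 mM addition). Kinetic TNB absorbance, 405 nm filter. Four-parameter Hill fit across titration.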
Marburg entry inh – inhibitors of Marburg virus binding or cell entry; Marburg virus pseudotyped entry inhibition, cell reporter; Potency, µM (top dose mostly 37.8 µM), inactives show top-dose activity change, negative = inhibition, usual class: inhibitors; actives 1.8% (n = 300,000); calls by dose curve; tested in HEK293 cells
FMDV antiviral – blocks foot and mouth disease virus. FMDV antiviral cell-based qHTS. Potency, µM (titrated, usually from 57.9 µM), inactives show at the highest dose activity change, negative = inhibition, hits mostly inhibitors. actives 1.2% (n = 410,000); calls by dose curve; tested in HEK293T cells; note: read-out not given here; nearly all actives have a fitted effect of over 45% in size
LASV entry inh – Lassa virus entry inhibition; actives 1.2% (n = 300,000); Lassa virus pseudotype entry inhibition, cell reporter; Potency, µM (highest dose often 37.9 µM), inactives show top-dose activity change, negative = inhibition, most hits filed as inhibitors; calls by dose curve; tested in HEK293 cells; note: nearly all actives have a fitted effect of over 50% in size
RE007 growth inh – less growth of the S. pombe RE007 Vpr strain. S. pombe RE007 Vpr strain, BacTiter-Glo ATP luminescence, 24 h. Potency, µM (titrated, usually from 92.2 µM), without a hit: at the highest dose activity change, negative = less growth, most hits filed as inhibitors. actives 0.21% (n = 360,000). AID 651644; active = well fitted falling curve with a large enough effect; inconclusive = small, poorly fitted or top-dose-only effect; inactive = no such curve, though single readings can be large or run the other way; note: nearly all actives have a fitted effect of over 50% in size
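Fission yeast RE007 carrying one integrated HIV-1 vpr copy, seeded at OD 0.01 in PMG+AL medium with 23 nL pinned compound. Grown 24 h at 30 degrees; viability read by BacTiter-Glo luminescence after 5 min.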
HCV inhibitor – blocks hepatitis C virus; actives 3.4% (n = 340,000); Huh7.5.1 HCVcc-Cre infection, luciferase reporter, 44 h; Potency, µM (highest dose often 41.8 µM), for the others: at the top dose activity change, negative = inhibition, actives largely listed as inhibitors
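Seed cells (1,000/well) for 4 h; treat with compound and infect with HCVcc-Cre, moi about 0.5. Incubate 44 h, then detect luciferase activity.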
* = called active by the depositor; u = inconclusive; x = no result shown; ! = not active in a repeat; [ ] = remark or other dose. Unless noted, calls come from the whole dose curve; as a rule, active = well fitted curve in the direction sought with a large enough effect; inconclusive = small, poorly fitted or top-dose-only effect, or another doubt; inactive = no such curve, though single readings can be large; an effect the other way counts as inactive or inconclusive. % is set by controls: 0 for no effect and ±100 for the full control effect; potency is the fitted concentration of half-maximal effect.

SMILES | Sm TGR inh | Marburg entry inh | FMDV antiviral | LASV entry inh | RE007 growth inh | HCV inhibitor
CCCC1OC2CC3C4CCC5=CC(=O)C=CC5(C)C4C(O)CC3(C)C2(C(=O)O)O1 (stereo unspecified) | 89µM* | x | 12% | x | -1% | 7%
CC(=O)c1ccc2c(c1)C1C=CCC1C(c1ccc(S(=O)(=O)N3CCOCC3)cc1)N2 (stereo unspecified) | 28µM* | u | -16% | u | -8% | -40%
O=c1c(Cl)c(Cl)cnn1Cc1nnc(-c2ccc(Cl)cc2)o1 | 4.5µM* | u | u | u | -22% | 10µM*
C=C(CCN1C=C(C(C)=O)C(c2ccccc2)NC1=O)c1ccc(OC)cc1 (stereo unspecified) | x | 12%[14.2 µM] | x | x | x | x
O=C(/C=C/c1ccc(Cl)cc1)c1cccnc1 | 14µM* | u | -7% | -2% | 28µM* | 12%
Cc1ccc(C(=O)NC2=NCCS2)cc1 | 0% | -1% | x | x | x | x
Cn1c(SCc2ccc(Cl)cc2)nnc1C1CC1 | -12% | -1%[46.1 µM] | 11% | 6% | -5% | 3%
CC1CCN(c2ccc(NC(=O)c3ccc(Br)o3)cc2)CC1 | 6% | u | 39% | 10µM* | 12% | 0%
Cc1ccc(OCC(=O)N/N=C\c2c(C)n(C)c3ccccc23)c([N+](=O)[O-])c1 | -10% | 10µM* | 0% | -18% | -2% | 16µM*
CCN1CCN(CCCNC(=O)c2ccc3c(c2)NC(=O)c2ccccc2S3)CC1 | -31% | -8% | -24% | x | -1% | 10µM*
Cc1cc2oc(=O)cc(C)c2cc1NC(=O)CCl | 13µM* | u | u | u | 33% | u
CCCCN(CC)CCCNC(=O)Nc1sc2nc3n(c(=O)c2c1C)CCC(C)CC3 (stereo unspecified) | -1% | 10µM* | 0% | x | x | x
CCC(C)Nc1nc(-c2cccc(OC)c2O)nc2ccccc12 (stereo unspecified) | -11% | u | 28µM* | u | -11% | 2.5µM*
CCCC(=O)Nc1ccc(S(=O)(=O)Nc2nccs2)cc1 | x | x | 16% | x | 5% | 5%
N/C(=N\OC(=O)c1ccc2c(c1)OCO2)c1cccc(Br)c1 | 1% | u | -23% | x | -24% | 13%
C1=C(c2ccccc2)CCN(c2ncnc3nc[nH]c23)C1 | 50µM* | x | -10% | x | 2% | -17%
COc1ccc(-n2nc(C(=O)N3CCCCC3C)c3c4ccccc4n(C)c3c2=O)cc1Cl (stereo unspecified) | 1% | 24%[46.1 µM] | -3% | 18%[46.1 µM] | x | x
Cc1ccc(S(=O)(=O)N2CCN(c3ncnc4scc(-c5ccc(F)cc5)c34)CC2)cc1 | 6% | u | u | -23% | 1% | u
O=C(Cc1cscn1)N1CCOc2ccc(CN3CCN(c4ccccn4)CC3)cc2C1 | x | x | -5% | x | x | x
CCCC(=O)NC(=S)Nc1cccc2c(O)cccc12 | 14µM* | 0%[46.1 µM] | 33% | 1%[46.1 µM] | -7% | -7%
CCOC(=O)c1cn(CC2CC2)c2cc(F)c(F)cc2c1=O | x | 20%[46.1 µM] | -9% | -3% | -4% | 14µM*
COc1ccccc1-c1oc2ccccc2c1C#CCCO | u | x | -20% | x | 7% | 14µM*
CSc1ncnc2c1ncn2C1OC(CO)C(O)C1O (stereo unspecified) | x | x | -10% | x | x | x
COc1cc2c(cc1OC)-c1c(OC)c(OC)c(OC)c3ccnc(c13)C2=O | -7% | 18µM* | u | u | -11% | -23%
CC(=O)N1CCC[C@H]1C(=O)NCC1Cc2cc(-c3cccc(OC(F)(F)F)c3)ccc2O1 (stereo partly specified) | x | x | -7% | x | x | x
SMILES | Sm TGR inh | Marburg entry inh | FMDV antiviral | LASV entry inh | RE007 growth inh | HCV inhibitor
O=C(CCc1ccccc1)NN1C(=O)C2C3C=CC(O3)C2C1=O (stereo unspecified) | x | x | -9% | x | 10% | 9%
N#Cc1ccc(/C=C/C(=O)c2cccnc2)cc1 | 28µM* | u | 40µM* | u | 45µM* | u
Cc1ccnc(SC2CC(=O)N(c3ccc(C(C)C)cc3)C2=O)n1 (stereo unspecified) | u | x | -20% | x | 6% | 2%
CS(=O)(=O)c1ncc(Cl)c(C(=O)N(Cc2ccc(Cl)cc2)Cc2ccco2)n1 | 1.8µM* | u | u | u | x | x
O=CN/C=C/c1cc(O)ccc1O | 6.3µM* | x | -23% | x | -3% | 10%
COc1ccc(CNc2nc(-c3ccccc3CN(C)C)nc3ccccc23)c(OC)c1 | x | x | -15% | x | x | x
CCCCC/C=C\C=C\[C@H](O)CCCCCCCC(=O)O | x | x | -7%[0.463 µM] | x | x | x
CCN(CC)S(=O)(=O)c1cccc(C(=O)N[C@H](C(=O)NCc2ccccc2F)C(C)C)c1 | -8% | -29% | 3% | -28% | 2% | -24%
CN1CCN(c2ccnc(-c3ccccc3C(F)(F)F)n2)CC1 | x | x | -14% | x | x | x
CCCCN(CC)CCCNC(=O)Cn1ncc2c3ccccc3n(Cc3ccccc3F)c2c1=O | -3% | u | -25% | -2%[46.1 µM] | x | x
O=C(C#Cc1ccccc1)c1ccc([N+](=O)[O-])cc1 | 0.32µM* | -21% | 22µM* | u | -26% | u
CCCc1nc(SCc2ccccn2)c2c(=O)n(C)c(=O)n(C)c2n1 | -24% | x | -2% | x | 10% | 10µM*
O=C(Oc1cccc2cccnc12)c1ccco1 | -19% | -1% | -7% | 1% | 28µM* | u
O=C(Nc1ccc(N2CCOCC2)cc1)c1cc2c(s1)CCCC2 | 5% | u | -4% | -14%[46.1 µM] | -30% | 4µM*
COc1ccc(C(O)(c2ccccc2OC)C(CN2CCOCC2)c2ccccc2)cc1 (stereo unspecified) | 2% | 11µM* | -26% | x | 1% | u
COc1ccccc1N(Cc1cc2cccc(C)c2[nH]c1=O)C(=O)c1cccc(Cl)c1 | -5% | -14%[46.1 µM] | -17% | u | x | x
CC1(C(=O)O)CCCN1C(=O)c1cc2ccccc2s1 (stereo unspecified) | x | x | 4% | x | 3% | x
CC(=O)OCC1=C(C(=O)O)N2C(=O)C(NC(=O)CSc3ccncc3)[C@@H]2SC1 (stereo partly specified) | x | x | -12% | x | x | x
Cc1cc2c(cc3c(SCC(=O)Nc4cccc(Cl)c4C)nnc(C)n32)o1 | -8% | x | 21% | 18%[46.1 µM] | x | x
C[C@H](NC(=O)[C@@H]1CCC(=O)N1Cc1ccco1)c1ccccc1 | 50µM* | x | 0% | x | 21% | 7%
CCOC(c1cc(OC)cc([N+](=O)[O-])c1OC)C(C)C(OC)[C@@H](C)/C=C/CC(=O)OC (stereo partly specified) | x | 1%[14.2 µM] | x | x | x | x
O=S(=O)(c1ccc(Cl)cc1)N1CCC(O)(CN2CCN(Cc3ccccc3)CC2)CC1 | -3% | u | 0% | -29% | 2% | 13µM*
